The test relates to Vero E6 infected with SARS-CoV-2. In words: morphology score (similarity to uninfected cells); higher = more like uninfected cells. The following applies: 24 h.
In the case of `c1ccc2c(Cc3c[nH]c4ccccc34)c[nH]c2c1` [3,3'-diindolylmethane] (10 µM), the morphology score was 0.0838.

In turn, `CC(C)(C=O)Cc1cc(C(C)(C)C)c(O)c(C(C)(C)C)c1` (10 µM) had a morphology score of 0.0771. `c1ccc([C@@H]2C[C@H]2NC2CCNCC2)cc1` (10 µM) registered a morphology score of -0.09. For the compound `C[C@](O)(COc1ccc(C#N)cc1)C(=O)Nc1ccc(C#N)c(C(F)(F)F)c1` [ostarine] (10 µM), the morphology score worked out at 0.0725. `CC(CC(C(N)=O)(c1ccccc1)c1ccccc1)N(C)C` (stereo unspecified) [aminopentamide] (10 µM) yielded a morphology score of 0.0885. `NC/C(=C/F)CCc1ccc(F)cc1` [mofegiline] (10 µM) registered a morphology score of -0.0471. In turn, `Cc1csc(-c2nnc(Nc3ccc(Oc4ncccc4-c4ccnc(N)n4)cc3)c3ccccc23)c1` (0.833333 µM) displayed a morphology score of 0.202. Compound `OCc1cncc(F)c1` [5-fluoro-3-pyridyl-methanol] (10 µM) showed a morphology score of 0.135.

In the case of `C[N+]1(C)[C@@H]2CC[C@H]1C[C@@H](OC(=O)C(CO)c1ccccc1)C2` (stereo partly specified) [methylatropine-nitrate] (10 µM), the morphology score came to 0.131. For the compound `COCc1c(-c2ccc(NC(=O)Nc3cc(C(F)(F)F)ccc3F)c(F)c2)c2c(N)ncnn2c1CN1CCOCC1` (0.833333 µM), the morphology score was found to be 0.227. In the case of `Cc1cc(F)c(Nc2ncnc3cc(OCc4ccccc4)ccc23)cc1O` (10 µM), the morphology score came out at 0.0561. Take `NS(=O)(=O)C#Cc1ccccc1` [pifithrin-mu] (0.833333 µM): the morphology score came to 0.168. Compound `C[C@@H](NCCCc1cccc(C(F)(F)F)c1)c1cccc2ccccc12` [cinacalcet] (10 µM) showed a morphology score of 0.845.

`COC(=O)N[C@H](C(=O)N1CCC[C@H]1C(=O)Nc1ccc([C@@H]2CC[C@@H](c3ccc(NC(=O)[C@@H]4CCCN4C(=O)[C@@H](NC(=O)OC)C(C)C)cc3)N2c2ccc(C(C)(C)C)cc2)cc1)C(C)C` [ombitasvir] (10 µM) showed a morphology score of 0.125. Compound `CCN(CC)CCOC(=O)c1cc(Cl)c(N)cc1OC` (10 µM) displayed a morphology score of 0.128. As to `COc1cc(/C=C/C(N)=O)cc(OC)c1OC` [cintriamide] (10 µM), the morphology score is -0.0883. `COc1cc(Oc2ccnc3cc(OC)c(OC)cc23)ccc1NC(=O)NC(C)c1nccs1` (stereo unspecified) (10 µM) had a morphology score of 0.332. For the compound `O=C(O)C(Cl)Cl` [dichloroacetate] (10 µM), the morphology score came out at 0.236. Turning to `CC1(C)S[C@@H]2[C@H](NC(=O)C(C(=O)O)c3ccccc3)C(=O)N2[C@H]1C(=O)O` (stereo partly specified) [carbenicillin] (10 µM), the morphology score turned out to be 0.0766. For the compound `CC(C)(C)OC(=O)N[C@H]1CCCCC/C=C\[C@@H]2C[C@@]2(C(=O)NS(=O)(=O)C2CC2)NC(=O)[C@@H]2C[C@@H](OC(=O)N3Cc4cccc(F)c4C3)CN2C1=O` [danoprevir] (10 µM), the morphology score is -0.0154.

For the compound `Cc1cccc(-c2[nH]c(C(C)(C)C)nc2-c2ccc3c(c2)OCO3)n1` (10 µM), the morphology score is -0.132. Regarding `O=C1NC(=O)[C@@H](c2cn3c4c(cccc24)CCC3)[C@@H]1c1c[nH]c2ccccc12` [tivantinib] (10 µM), the morphology score is -0.141. On to `Cc1c(-c2ccc(-c3ccccc3F)cc2)nc2ccc(F)cc2c1C(=O)O` [brequinar] (10 µM), for which the morphology score was found to be 0.115. `CC(=O)N[C@@H](CCC(N)=O)C(=O)O` [aceglutamide] (10 µM) returned a morphology score of -0.137. The value for `CCOC(=O)c1cnc2c(cnn2CC)c1NN=C(C)C` [etazolate] (10 µM) was 0.254. With `N=C(N)NCCCC[C@@H]1NC(=O)CCSSC[C@@H](C(N)=O)NC(=O)[C@@H]2CCCN2C(=O)[C@H](Cc2c[nH]c3ccccc23)NC(=O)[C@H](CC(=O)O)NC(=O)CNC1=O` [eptifibatide] (10 µM), the morphology score was -0.125. `COc1ccc(/C=C/C(=O)/C=C(O)/C=C/c2ccc(OC)c(OC)c2)cc1OC` (10 µM) registered a morphology score of 0.335.

For `CN1CCCN=C1/C=C/c1cccs1` [pyrantel-pamoate] (10 µM), the morphology score was determined as 0.103. `CNCCCCOc1ccccc1Cc1ccccc1` [bifemelane] (10 µM) yielded a morphology score of 0.517. `CC(C(=O)O)c1ccc(C(=O)c2cccs2)cc1` (stereo unspecified) [suprofen] (10 µM) displayed a morphology score of 0.123.

`O=S(=O)(F)Cc1ccccc1` [phenylmethylsulfonyl-fluoride] (10 µM) yielded a morphology score of 0.191.

(Values after the supplement of paper PMC13380429.)
